This passage reports composite z-score and z-score results from PubChem BioAssay.

The source made the active and inactive calls. Unless noted, how the calls were made is not given here.

In test [1] the test system is XIP peptide (Xip251-270) binding. Kind of test: XIP fragment 251-270 binding compounds – biochemical, small-molecule microarray, fluorescence 635/667 nm, 0.1 µg/mL protein, primary screen (AID 1182). The conditions noted are these: fluorescent protein binding, 635 nm, higher = more signal, called active from +8 up or from −8 down.
The test system of the next test is XIP peptide (Xip251-270). The test can be described thus: compounds binding XIP fragment 251-270 – biochemical, small-molecule microarray, fluorescence 635/667 nm, 0.5 µg/mL protein, primary screen (AID 1183). Conditions: fluorescence 635 nm, higher = more signal.
A short description of test [2]: blood-stage malaria parasite viability loss – strain 3D7, DAPI fluorescence, 100 nL, primary screen (AID 1184).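 Further: parasites grown inside human red blood cells in medium with human serum.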 Conditions: P. falciparum 3D7 growth, 3 d, higher = more signal.
Test [3] addresses Homeobox protein Hox-A13 (Mus musculus) (UniProt Q62424). The test can be described thus: disruptors of Hoxa13 oligonucleotide interaction – biochemical, fluorescence polarization, labeled oligonucleotide, primary screen (AID 1185). Conditions: Hoxa13:DNA binding, 15 min, higher = more signal, called active from +8 up or from −8 down.
Test [4] can be described thus: blockers of DNA damage checkpoint Chk1 activation – imaging, HeLa, hydroxyurea, phospho-Chk1 antibody, percent positive cells, primary screen (AID 1186). The conditions noted are these: hydroxyurea-induced phospho-Chk1 immunofluorescence imaging, higher = more signal.
A short description of test [5]: blockers of DNA damage checkpoint Chk1 activation – imaging, HeLa, hydroxyurea, phospho-Chk1 nuclear intensity, primary screen (AID 1187). The conditions noted are these: hydroxyurea-induced phospho-Chk1 immunofluorescence imaging, higher = more signal.

Homeobox protein Hox-A13 (Mus musculus), sequence (Q62424 whole entry, looked up): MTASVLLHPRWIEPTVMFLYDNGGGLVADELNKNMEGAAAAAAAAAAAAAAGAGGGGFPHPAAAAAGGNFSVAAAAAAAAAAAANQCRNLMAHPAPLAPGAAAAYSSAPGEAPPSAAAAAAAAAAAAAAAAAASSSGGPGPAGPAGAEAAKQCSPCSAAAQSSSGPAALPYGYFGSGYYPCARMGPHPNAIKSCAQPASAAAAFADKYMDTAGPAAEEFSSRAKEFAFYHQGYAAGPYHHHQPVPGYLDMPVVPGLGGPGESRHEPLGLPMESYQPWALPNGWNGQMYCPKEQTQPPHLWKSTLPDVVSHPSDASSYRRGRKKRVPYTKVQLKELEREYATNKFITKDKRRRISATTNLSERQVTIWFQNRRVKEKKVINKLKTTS

On to `COCCOC(=O)N1C(=O)[C@@]2(c3cc(C#CCNC(N)=O)ccc31)[C@H](c1ccc(O)cc1)N1[C@H](c3ccccc3)[C@H](c3ccccc3)OC(=O)[C@H]1[C@@H]2C(=O)N1CCN(c2ncccn2)CC1`, for which the composite z-score in test [1] was 0.237 (inactive); in the test with XIP peptide (Xip251-270) it was 0.796. For the same molecule, the z-score was -1.71 in test [2], 0.0468 (inactive) in test [3], -0.11 (inactive) in test [4] and -0.184 (inactive) in test [5].

Regarding `C=C(CCCC)C(=O)CC[C@H](OC(C)=O)c1ccc(OCCO)cc1`, the figures for the composite z-score (in test [1]; in the test on XIP peptide (Xip251-270)) were 0.783 (inactive) and 0.227, respectively. In addition, the z-score in test [2] was -3.07; in test [3] it was -6.07 (inactive); in test [4], -0.427 (inactive); in test [5] it was -0.523 (inactive).

As to `COCCCNC(=O)[C@@]1(Sc2ccc(C)cc2)CC(=O)N(C(C)C)[C@@H]1c1ccc(CO)cc1I`, the composite z-score in test [1] was 0.287 (inactive); with XIP peptide (Xip251-270) it was 0.609. For the same molecule, the z-score in test [2] was -1.63; in test [3], -4.13 (inactive); in test [4], 0.121 (inactive); in test [5], 0.579 (inactive).

`NC(=O)[C@H]1[C@@H]2C(=O)O[C@@H](c3ccccc3)[C@@H](c3ccccc3)N2[C@@H](c2ccc(O)cc2)[C@]12C(=O)Nc1ccccc12`: the composite z-score in test [1] was -0.367 (inactive); in the test with XIP peptide (Xip251-270) it was -0.764. The z-score in test [2] was 0.428; in test [3], -5.09 (inactive); in test [4], -0.154 (inactive); in test [5], -0.112 (inactive).

Turning to `Cc1ccccc1C(O)C1C=CC2C(=O)NC(=O)C2N1Nc1ccc(Cl)cc1Cl` (configuration not stated), the composite z-score in test [1] was 3.24 (inactive); in the test with XIP peptide (Xip251-270), 0.693. Also, the z-score in test [2] was 0.254; in test [3] it was -5.08 (inactive); in test [4] it was 0.165 (inactive); in test [5] it was -0.016 (inactive).

Consider `Cc1c(NC(=O)/C(C#N)=C/c2ccccc2Cl)c(=O)n(-c2ccccc2)n1C`, for which the composite z-score in test [1] was -0.0708 (inactive); with XIP peptide (Xip251-270) it was 0.808. Besides, the z-score in test [2] was 0.419; in test [3], -1.68 (inactive); in test [4], -0.0018 (inactive); in test [5] it was 0.281 (inactive).

`Cc1ccc([C@H]2C(C(=O)O)=C[C@@H](C(C)(C)C)N2S(=O)(=O)c2ccc(C)cc2)cc1`: the composite z-score was 0.629 (inactive) in test [1] and 0.854 in the test with XIP peptide (Xip251-270). The z-score in test [2] was 1.64; in test [3], -4.73 (inactive); in test [4], 0.695 (inactive); in test [5], 0.255 (inactive).

For the molecule `C[C@@H]1ON(c2ccc(I)cc2)[C@H](c2ccc(OC(=O)OC(C)(C)C)cc2)[C@H]1C(=O)N1C(=O)OC[C@H]1Cc1ccccc1`, the composite z-score in test [1] is 0.589 (inactive); with XIP peptide (Xip251-270) it was 0.515. For the same molecule, the z-score is -2.13 in test [2], -0.866 (inactive) in test [3], -1.08 (inactive) in test [4] and -0.859 (inactive) in test [5].

Consider `CCCCCCCCCCC(O)C1C=CC2C(=O)N(c3ccccc3)C(=O)C2N1Nc1ccccc1F` (configuration not stated), for which the composite z-score in test [1] was 1.69 (inactive); with XIP peptide (Xip251-270), 0.538. The z-score is 0.157 in test [2], 0.356 (inactive) in test [3], -0.745 (inactive) in test [4] and -1.48 (inactive) in test [5].

Turning to `CCOC(=O)C[C@H]1[C@H](OC(=O)c2cc3ccccc3oc2=O)[C@@H](NC(=O)c2ccc3ccccc3c2)c2cc(OCCCO)ccc2N1C(=O)Cc1ccc(OC)cc1`, the composite z-score in test [1] was 0.515 (inactive); with XIP peptide (Xip251-270), 0.335. The z-score in test [2] is -0.791; in test [3], -2.96 (inactive); in test [4], 0.204 (inactive); in test [5], -0.322 (inactive).

For the molecule `COc1cc(C(O)C2C=CC3C(=O)N(Cc4ccccc4)C(=O)C3N2n2cnnc2)cc(OC)c1OC` (configuration not stated), the composite z-score in test [1] was 0.494 (inactive); with XIP peptide (Xip251-270), 0.435. The z-score in test [2] was 0.551; in test [3], -1.38 (inactive); in test [4], 0.102 (inactive); in test [5] it was 0.263 (inactive).

As to `Cc1ccc(C(C)CC(O)C2C=CC3C(=O)N(c4ccccc4)C(=O)C3N2Nc2ccc(C#N)cc2)o1` (configuration not stated), the composite z-score in test [1] is 0.662 (inactive); in the test with XIP peptide (Xip251-270) it was 0.322. The z-score in test [2] was 0.25; in test [3] it was -3.75 (inactive); in test [4], 0.124 (inactive); in test [5] it was 0.222 (inactive).

For `O=C1N(CCS(=O)(=O)c2ccccc2)Cc2ccccc2[C@@H]2OC(c3ccc(OCCCO)cc3)=N[C@]12CCS(=O)(=O)c1ccccc1`, the composite z-score in test [1] is 1.25 (inactive); in the test with XIP peptide (Xip251-270) it was 0.86. Further, the z-score was -2.1 in test [2], 0.71 (inactive) in test [3], 0.367 (inactive) in test [4] and 0.793 (inactive) in test [5].

As to `O=C1OCCC/C=C\[C@H]2OC34C=CCN(c5ccc6ccccc6c5)C(=O)[C@H]3N(CCCO)C(=O)[C@@H]4C12` (some centres not stated), the values for the composite z-score (in test [1]; in the test with XIP peptide (Xip251-270)) were 0.0317 (inactive) and 0.481, respectively. In addition, the z-score in test [2] is 0.267; in test [3] it was -5.72 (inactive); in test [4], 1.41 (inactive); in test [5], 0.656 (inactive).

As for `NCCCCCNC(=O)[C@@H]1C[C@@H]2C(=O)N3CCC[C@H]3C(=O)N2[C@@H]1c1ccc(O)cc1`, the composite z-score is 0.0353 (inactive) in test [1] and 0.0129 in the test on XIP peptide (Xip251-270). Also, the z-score in test [2] is 0.0766; in test [3], -1.74 (inactive); in test [4] it was 0.299 (inactive); in test [5], 0.235 (inactive).

Turning to `CCCC=C(CCC)[C@@H](NC(=O)CCc1ccccc1)c1ccc(C(F)(F)F)cc1`, the composite z-score in test [1] is -0.143 (inactive); with XIP peptide (Xip251-270), 0.75. Further, the z-score in test [2] was -1.65; in test [3] it was -3.8 (inactive); in test [4] it was 0.007 (inactive); in test [5], -0.287 (inactive).

Consider `O=C1OCC=C[C@H]2OC34C=CCN(c5ccc6ccccc6c5)C(=O)[C@H]3N(CCCCCO)C(=O)[C@@H]4[C@@H]12` (some centres not stated), for which the composite z-score is 0.407 (inactive) in test [1] and 0.351 in the test on XIP peptide (Xip251-270). Moreover, the z-score was -0.471 in test [2], -4.6 (inactive) in test [3], 0.464 (inactive) in test [4] and 0.0639 (inactive) in test [5].
